Assay outcomes from PubChem BioAssay.
NPC1 promoter act = qHTS Assay for NPC1 Promoter Activators; Potency, µM (titrated, usually from 9.22 µM), inactives show at the highest dose activation, actives largely listed as activators; actives 2.4% (n = 320,000); Huh7 NPC1 promoter luciferase reporter, 24 h; also: % of control where 0% means no effect; nearly all actives have a fitted effect of over 60% in size
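Quantitative HTS used a cell-based reporter: Huh7 cells stably bearing the NPC1 promoter upstream of luciferase were treated with compounds for 24 h, and promoter activation was read as luminescence.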
FLuc counter = qHTS profiling assay for firefly luciferase inhibitor/activator using purifed enzyme and Km concentrations of substrates (counterscreen for miR-21 project) | purified FLuc, Km substrates, luminescence inhibition | Potency, µM (series often up to 57.5 µM), without a hit: top-dose activity change, negative = inhibition, hits mostly inhibitors | actives 6.9% (n = 360,000);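 also: plate controls were vehicle for no effect and reference inhibitor for full effect; nearly all actives have a fitted effect of over 55% in size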
Target sequence (P08659 whole entry, looked up): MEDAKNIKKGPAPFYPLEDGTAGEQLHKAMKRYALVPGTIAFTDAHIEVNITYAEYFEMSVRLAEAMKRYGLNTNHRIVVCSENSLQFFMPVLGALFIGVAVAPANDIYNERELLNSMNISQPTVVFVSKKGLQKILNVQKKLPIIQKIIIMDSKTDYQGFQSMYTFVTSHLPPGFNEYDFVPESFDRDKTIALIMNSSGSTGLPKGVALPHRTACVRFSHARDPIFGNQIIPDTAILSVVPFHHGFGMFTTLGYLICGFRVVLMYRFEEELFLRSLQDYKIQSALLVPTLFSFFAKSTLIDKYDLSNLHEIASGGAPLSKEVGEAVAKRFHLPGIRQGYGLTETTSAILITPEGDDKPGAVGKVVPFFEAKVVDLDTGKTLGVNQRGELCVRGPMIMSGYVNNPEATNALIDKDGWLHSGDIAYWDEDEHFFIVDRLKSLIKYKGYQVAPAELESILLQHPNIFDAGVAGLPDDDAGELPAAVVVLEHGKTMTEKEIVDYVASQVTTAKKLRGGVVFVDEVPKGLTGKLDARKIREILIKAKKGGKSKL
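Purified P. pyralis luciferase (10nM final) with 10uM D-luciferin and 10uM ATP (Km levels) in 50mM Tris acetate pH 7.5, 10mM Mg acetate, 0.01% Tween-20, 0.05% BSA; qHTS 6-point titration, ~60 µM downward; luminescence read.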
ELG1 genotoxic = qHTS screen for small molecules that induce genotoxicity in human embryonic kidney (HEK293T) cells expressing luciferase-tagged ELG1; actives 1.3% (n = 330,000); HEK293T ELG1-luciferase reporter, luminescence, 16 h; Potency, µM (titrated, usually from 46 µM), for the others: top-dose activity change, positive = activation, usual class: activators; also: % of control where 0% means no effect; nearly all actives have a fitted effect of over 60% in size
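Step 1: seed 2,000 HEK293T ELG1-luciferase cells per well. Step 2: add compound or DMSO, incubate 16 hr at 37 °C. Step 3: ONE-Glo, 30 min at room temperature, read luminescence.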
Rab9 promoter act = qHTS Assay for Rab9 Promoter Activators. Potency, µM (titrated, usually from 9.22 µM), for the others: at the top dose activation, negative = inhibition, usual class: activators. actives 2.8% (n = 320,000). Huh7 Rab9 promoter-luciferase reporter, luminescence, 24 h; also: % of control where 0% means no effect; nearly all actives have a fitted effect of over 60% in size
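Promoter activation is measured as luciferase luminescence in Huh7 cells stably transfected with a Rab9 promoter–luciferase construct, following 24 h compound exposure at 37 °C and 10 min reagent incubation at ambient temperature.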
SMN2 splice up = qHTS Assay for Enhancers of SMN2 Splice Variant Expression. HEK293 SMN2-luciferase splicing reporter, luminescence, 30-36 h. Potency, µM (series often up to 46.1 µM), inactives show at the top dose activity change, positive = activation, actives largely listed as activators. actives 2.8% (n = 210,000). AID 1458, 2008; also: % of control where 0% means no effect; nearly all actives have a fitted effect of over 55% in size
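HEK293 cells carry an SMN2 […]–luciferase reporter in which exon 7 inclusion puts luciferase in frame. Cells were plated 10-12 h before compound addition, then incubated 30-36 h at 37C. ONE-Glo luminescence was read; sodium butyrate at 4.5 mM final served as control.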
The depositor's hits bear a star; [ ] = remark or other dose. Hits are enriched below; roughly 7.4% of the tested compounds scored in any of these assays. Calls follow the shape of the dose curve; as a rule, active = well fitted curve in the direction sought with a large enough effect; inconclusive = small, poorly fitted or top-dose-only effect, or another doubt; inactive = no such curve, though single readings can be large; an effect the other way counts as inactive or inconclusive. Potency is read from the fitted curve at half-maximal effect.

For O=C(NCC1CCCO1)c1cc(-c2ccccc2)nc2ccc(Br)cc12 (stereo not drawn) the results were NPC1 promoter act 1%, FLuc counter 2.4µM*, ELG1 genotoxic -2% and Rab9 promoter act 7%.
Screening O=C(Nc1cc2c(oc1=O)CCCC2=O)c1ccccc1 returned NPC1 promoter act -3%, FLuc counter -9%, ELG1 genotoxic 1%, Rab9 promoter act -4% and SMN2 splice up 13%.
`COc1ccc(C(=O)Nc2ccc(OC)c(OC)c2)cc1` gave NPC1 promoter act inconclusive, FLuc counter 12µM*, ELG1 genotoxic inconclusive, Rab9 promoter act inconclusive and SMN2 splice up 11µM*.
CCOc1ccccc1N(CC)C(=O)Cn1ncc2c([nH]c3ccccc32)c1=O was read as FLuc counter -1%.
Screening O=C(N/N=C/c1ccc2c(c1)OCO2)c1cc(-c2ccco2)nc2ccccc12 returned NPC1 promoter act -18%, FLuc counter 0.85µM*, ELG1 genotoxic 6% and Rab9 promoter act -6%.
`COc1ccc(NCC(=O)N/N=C/c2ccc3c(c2)OCCO3)cc1` gave NPC1 promoter act 2%, FLuc counter 19µM*, ELG1 genotoxic -1%, Rab9 promoter act -3% and SMN2 splice up inconclusive.
`CC(C)(CO)[C@H](O)C(=O)NCCC(=O)O` gave SMN2 splice up -1%[20.6 µM].
Screening Cc1cccc(NC(=O)C2CCCN(S(=O)(=O)c3c(C)[nH]c(=O)[nH]c3=O)C2)c1C (stereo not drawn) returned FLuc counter -6% and SMN2 splice up 4%.
For COc1ccc(-c2cc(C(=O)N3CCc4ccccc4C3)no2)cc1 the results were NPC1 promoter act 1%, FLuc counter 17µM*, ELG1 genotoxic 24%, Rab9 promoter act -4% and SMN2 splice up 2%.
For COc1ccc(Cl)cc1NC(=O)C1CCN(S(=O)(=O)c2ccc3c(c2)CC(C)N3C(C)=O)CC1 (stereo not drawn) the results were FLuc counter -1%.
`CCc1ccc(NC(=S)N2CCN(C)CC2)cc1` gave NPC1 promoter act 29%, FLuc counter 6µM*, ELG1 genotoxic inconclusive and Rab9 promoter act inconclusive.
COc1ccc(C(=O)/C=C(\C)Nc2ccc(NC(C)=O)cc2)cc1 was read as NPC1 promoter act inconclusive, FLuc counter inconclusive, ELG1 genotoxic 4%, Rab9 promoter act 2.8µM* and SMN2 splice up -17%.
`COc1ccc(-c2noc(N(c3nc(-c4ccc(OC)c(OC)c4)no3)c3ccccc3OC)n2)cc1OC` gave FLuc counter 0% and SMN2 splice up -13%.
For Cn1cccc1C(=O)NC(=O)COC(=O)CC12CC3CC(CC(C3)C1)C2 the results were NPC1 promoter act 1%, FLuc counter 17µM*, ELG1 genotoxic 6%, Rab9 promoter act -4% and SMN2 splice up -7%.
Screening C(=N\Nc1ccccn1)/c1ccc2c(c1)OCCO2 returned NPC1 promoter act 1.3µM*, FLuc counter 1.7µM*, ELG1 genotoxic 2.1µM*, Rab9 promoter act 0.56µM* and SMN2 splice up 2.5µM*.
CCOc1ccc2ccccc2c1/C=N/NC(=O)c1ccc(C)nc1 was read as NPC1 promoter act 0%, FLuc counter 4.8µM*, ELG1 genotoxic 6% and Rab9 promoter act 3%.
`Cc1ccc(OCCC(=O)OCC(=O)c2c(N)n(C)c(=O)n(C)c2=O)cc1` gave NPC1 promoter act 4%, FLuc counter -11%, ELG1 genotoxic -4% and Rab9 promoter act 1%.
`Cc1ccc(S(=O)(=O)C(CNC(=O)COc2ccccc2)c2ccco2)cc1` (stereo not drawn) gave FLuc counter -7%.
Cn1c(CNc2ccccc2)nc2ccccc21 was read as NPC1 promoter act 4µM*, FLuc counter 19µM*, ELG1 genotoxic inconclusive, Rab9 promoter act 3.2µM* and SMN2 splice up 18µM*.
Screening NNC(=O)COc1cccc2cccnc12 returned NPC1 promoter act -2%, FLuc counter -5%, ELG1 genotoxic -2%, Rab9 promoter act 1% and SMN2 splice up 2%.
Screening CCCCCc1ccc(-c2ccc(C(=O)Oc3ccc(C(=O)OC)cc3)cc2)nc1 returned FLuc counter 12µM* and SMN2 splice up -46%.
Screening COc1ccc2c(c1)cc(C(=O)N/N=C/c1c(O)c(C(=O)O)cc3ccccc13)n2C returned NPC1 promoter act 0%, FLuc counter 2.4µM*, ELG1 genotoxic 2% and Rab9 promoter act 0%.
`CCCCCc1nnc(NC(=O)C2COc3ccccc3O2)s1` (stereo not drawn) gave NPC1 promoter act 21%, FLuc counter inconclusive, ELG1 genotoxic inconclusive, Rab9 promoter act 29% and SMN2 splice up -2%.
Screening COc1ccc(-c2noc(Cn3c(=O)c4ccccc4n(CC(=O)Nc4cccc(C(F)(F)F)c4)c3=O)n2)cc1 returned FLuc counter -1%.
`CC(=O)N1CCCc2cc(S(=O)(=O)N3CCN(c4ccccc4F)CC3)ccc21` gave FLuc counter 2%.
`O=C1C(Cl)=C(Sc2nnc3c4ccccc4c4ccccc4c3n2)C(=O)c2ccccc21` gave SMN2 splice up -1%[9.22 µM].
For CC1CCN(c2csc3ccc(F)cc3c2=O)CC1 the results were FLuc counter 6µM*.
`COc1ccc2c(=O)cc(C(=O)O)oc2c1` gave NPC1 promoter act -5%, FLuc counter 0%, ELG1 genotoxic 0%, Rab9 promoter act 1% and SMN2 splice up 10%.
Screening Cc1cc(Cl)ccc1OCc1nnc(-c2ccccc2C)o1 returned NPC1 promoter act inconclusive, FLuc counter inconclusive, ELG1 genotoxic inconclusive and Rab9 promoter act 4µM*.
`CCN1CCN(CCC(=O)Nc2ccccc2OC)CC1` gave NPC1 promoter act -1%, FLuc counter 1%, ELG1 genotoxic 2%, Rab9 promoter act 1% and SMN2 splice up -8%.
For CCOC(=O)c1ccc(NC(=O)Nc2ccon2)cc1 the results were NPC1 promoter act 16%, FLuc counter 19µM*, ELG1 genotoxic 7.3µM* and Rab9 promoter act -9%.
Screening CNC(=O)Nc1cccc2cccnc12 returned NPC1 promoter act -2%, FLuc counter 5%, ELG1 genotoxic -1% and Rab9 promoter act -5%.
Screening c1ccc(SCc2nc3ccccc3[nH]2)cc1 returned NPC1 promoter act 2.5µM*, FLuc counter 12µM*, ELG1 genotoxic inconclusive, Rab9 promoter act 2.2µM* and SMN2 splice up inconclusive.
`CCCCCSc1nc2sc3c(c2c(=O)n1-c1ccc(OC)cc1)CCN(C(C)=O)C3` gave FLuc counter -8% and SMN2 splice up 7%.
Screening CCc1cc2c(=O)[nH]c(-c3ccccn3)nc2s1 returned NPC1 promoter act 4.5µM*, FLuc counter 6µM*, ELG1 genotoxic inconclusive, Rab9 promoter act inconclusive and SMN2 splice up 10µM*.
